Seven molecules from PubChem BioAssay (NCI) can be followed below.

About 83,000 compounds went through this panel and 20% of them were active in at least one assay; those are over-represented in the sample as a whole.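 Plates (96-well) were seeded with cells, treated with compound at one concentration, and incubated for 48 hours before percent growth was determined.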 A number with no mark means an inactive call. Activity calls are given as the source filed them. The calls were made as follows: active = growth percent below 10; inactive = the rest.

The experiment has as its system HL-60(TB) leukemia. Nature of the experiment: NCI-60 one-dose screen, 48 h (100 = growth as untreated, 0 = no growth, -100 = all killed). Conditions: 10 µM unless noted.
`Cc1ccc(-c2nc(/C=N/Nc3cc(C)nc4ccc(Br)cc34)c(C)o2)cc1`: the growth was -37.4% (active).
Then `Clc1nc(Cl)c2ncn(CC3(Cn4cnc5c(Cl)nc(Cl)nc54)COC3)c2n1`, with -75.5% (active); and `COc1ccc(CCN2C(=O)C(C)(C)SC2=S)cc1OC`, with 106%.
Then `CN1CCN(Cc2ccc(NC(=O)c3cncc(C#Cc4ncc5ccccn45)c3)cc2C(F)(F)F)CC1`, with -3.92% (active); and `NCCOc1ncccc1/C=C1\C2C=CC=CC2C2C=CC(F)=CC12` (configuration not stated), with -24.3% (active); and `O=c1cc(-c2nccc3c2[nH]c2ccccc23)c2cc(Cl)ccc2o1`, with 0.737% (active).
The figure for `COc1ccc(/C=C/C(=O)N2CCC(O)CC2)cc1OC1CCCC1` is 101%.
